Assay results reported in the supplement of paper PMC3334620.
The full ranking holds about 33,000 sequences; the median of “E-score (-0.5 to 0.5)” is about -0.012, and the highest 2% start at about 0.27. This is one part of a sample in which the highest values are shown more often than they occur.

These sequences were tested against T1, Vhr1 (UniProt P40522) (assay: PBM E-score (8-mer binding enrichment) (E-score (-0.5 to 0.5)); higher = stronger / more preferred TF binding). Settings: protein concentration: 200 nM; construct: GST-full length.
T1 sequence: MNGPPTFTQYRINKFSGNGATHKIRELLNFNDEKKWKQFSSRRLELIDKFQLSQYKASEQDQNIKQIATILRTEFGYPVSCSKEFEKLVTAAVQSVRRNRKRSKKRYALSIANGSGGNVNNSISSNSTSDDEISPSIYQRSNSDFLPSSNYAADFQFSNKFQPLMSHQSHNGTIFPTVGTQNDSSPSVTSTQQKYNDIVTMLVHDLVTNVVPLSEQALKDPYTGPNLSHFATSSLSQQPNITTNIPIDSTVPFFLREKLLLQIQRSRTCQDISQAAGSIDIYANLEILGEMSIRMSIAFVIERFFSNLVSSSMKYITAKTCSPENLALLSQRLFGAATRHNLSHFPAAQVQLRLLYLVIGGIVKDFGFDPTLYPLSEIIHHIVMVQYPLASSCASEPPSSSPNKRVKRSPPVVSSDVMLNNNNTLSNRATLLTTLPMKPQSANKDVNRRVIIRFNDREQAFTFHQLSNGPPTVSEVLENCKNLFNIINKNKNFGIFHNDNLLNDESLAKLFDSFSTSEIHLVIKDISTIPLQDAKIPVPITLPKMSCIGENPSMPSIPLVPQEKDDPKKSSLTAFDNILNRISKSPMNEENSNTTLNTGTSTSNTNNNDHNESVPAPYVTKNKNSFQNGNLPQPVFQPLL
Description: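 Universal 'all 10-mer' protein binding microarrays (Agilent AMADID 015681) probed with GST-tagged S. cerevisiae TFs (full-length or DBD) made by in vitro transcription/translation (PURExpress), about 100-200 nM. Bound TF was detected with fluorescent anti-GST. Each ungapped 8-mer (which stands for itself and its reverse complement) is scored by the PBM enrichment score (E-score), a modified Wilcoxon-Mann-Whitney statistic from -0.5 to +0.5, computed with the Universal PBM Analysis Suite. Scale: above 0.35 generally sequence-specific binding.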

Sequence	PBM E-score
GTGTGTTA	0.278
CTCAGTCA	0.362
CTGACTCC	0.47
GAGACTCA	0.36
AATCATTC	0.251
ATCTCCAT	0.0116
ACTGACTG	0.0572
GCCATGCC	0.00234
CGTGATTC	0.326
AGTCGACA	0.197
AACTAGAA	-0.115
GCCGCCCC	0.0606
ACCCGCGG	0.275
GCGTGGCA	-0.22
GTGGCTTA	-0.111
GCAATCGA	-0.0515
ACAGGAGG	-0.164
ACTCCACA	0.277
ATGCAGTA	0.0873
TAATCGTA	0.114
GGAGTCCA	0.163
GAATCATA	0.397
ATAGCGTA	-0.0276
CACAATGG	0.176
TATACCCA	0.0126

Sequence	PBM E-score
CAAAGAGA	-0.299
ACGGTCAC	-0.0582
AGTAGTCG	0.292
ATGGCTCA	0.293
GTGCTTAA	-0.136
ATCGCCTA	0.0387
ATGACCCC	0.211
GAGTACCA	0.172
GCGAGTCA	0.455
ACCCCACC	0.385
ACGACGCC	-0.036
CCCAATAG	-0.0738
GAGTCCGC	0.224
GATGACAA	-0.00976
ATTATACA	0.00881
CCCGAGTC	0.387
GACTCCTC	0.4
AGCGAGTC	0.275
CCTGACTA	0.391
ATGGTATC	0.287
CACACATA	0.204
AACCCGCC	0.136
AACGAGTC	0.278
AGTTAGTC	0.291
AGTACTCA	0.171

Sequence	PBM E-score
ATCGTCTA	0.0131
CTGATTCA	0.341
CTTGCTGC	-0.113
CAACTCAC	0.263
CCATATCG	0.245
CAGTCGAC	0.197
CCTCATCG	0.0284
GATATATC	0.0354
AAAATCAT	0.151
ATGACTCG	0.457
AGAATCAA	0.0929
CAGTACCC	0.103
GACTCCTA	0.384
ACTTCGGA	-0.00447
CAAGGGCG	-0.203
ACAATCAT	0.231
GATGATCC	0.0747
CCTCATGA	0.0599
CGAGTCAG	0.429
GCAGTCTA	-0.0301
ACTGAGTA	0.263
GCACACCC	0.139
ACAGAGTC	0.296
CCAGTCAA	0.045
CCTAGTAC	0.0265

Sequence	PBM E-score
CACCCGCG	0.218
AGTCACAG	0.425
ATGCCCTC	-0.0196
CCGTGCCG	-0.00022
GAAGATAC	0.00993
AGGGAGTA	0.113
TATATATA	0.318
GGCGCGAA	0.0599
GTACTCAC	0.263
CGGAATCC	0.0628
ACTCGGAT	0.186
GCTGACCC	0.0256
ACGAATCC	0.117
AGACACAT	0.0642
CACCCACA	0.241
AATCACAG	0.27
ATGAAGTG	-0.149
CCTCCCAA	-0.246
ACTAGACG	-0.048
ACCAGCGT	0.0656
CACGAGTA	0.0881
CAGTCAAG	0.0145
GGGATGAC	0.323
CTAATGAG	0.0521
AGCGCATA	-0.0303

Sequence	PBM E-score
AACGACGC	-0.0318
TAGCCTGA	0.0109
CCAATGGG	-0.103
CGTATACG	0.107
ACGTTGAC	0.0527
GGCAGTAA	0.125
CAGCAAGA	-0.0328
GATGGGTA	0.285
GAACTATA	0.222
AGCTGTAC	0.016
CATCATAG	0.266
ATTCACAG	-0.0154
ACTATGAT	0.351
TAGTCGGA	0.203
TATACTGA	0.309
ATTAGTCA	0.381
ACCTGACC	0.11
ACTCGCCT	0.0445
GGAGTCTA	0.0135
ACGACTGA	0.123
CATGACTA	0.458
CTTGCAAC	0.0737
AAATCATA	0.227
CTCGTGAA	0.0314
AGTCATAT	0.421

Sequence	PBM E-score
CTATCATA	0.164
AGCGATTC	0.168
AGTCAAGG	0.196
ACAGTTCA	0.0273
CCACCAAA	0.0455
ACAACCCC	-0.061
ATCACACG	0.102
AACCCCTA	-0.0392
ATTTTATC	-0.13
TACTACTA	0.208
CTGTGTTA	0.169
GCACACAC	0.178
AACCTCAG	-0.103
ATCACACC	0.288
ACTCATAG	0.264
GCGGCCAC	0.0847
CATCATAA	0.133
CGACCCCC	-0.261
CATCCTCG	0.124
GCTAGTCC	-0.158
AGGCAGCC	-0.0232
GACACCTC	0.0308
CGCCCGAC	0.342
GCGAATCA	0.345
CTAATGAA	0.0817

Sequence	PBM E-score
ACACTATG	0.292
CGAAGTGC	-0.107
ATGACTGA	0.368
ATTGTGGG	0.156
TACCAACA	0.145
CACCTGCA	0.0182
GGTCATTA	-0.0362
CTAGTTGA	0.202
ACTGTTGG	0.034
ACGACTCC	0.366
AATAGGGC	-0.124
ACCAACAT	0.157
ACGCGAAA	-0.0435
GGCAGTGA	0.0755
GATGATCA	0.285
ACACTGCC	0.281
GCCCGCCC	0.137
ACTAAACG	-0.0382
CTAAACAG	-0.00454
CATATATA	0.256
AATCACAT	0.17
AACCGCCC	0.0139
AAGAAACA	-0.161
CTTTCACC	-0.204
GTGCAAAC	-0.0932

Sequence	PBM E-score
AGTGAGTG	0.00138
AAACGACA	0.138
ACCCCAAT	-0.0588
CTCGTGAC	0.273
ATGAAACC	0.137
GCACAGCA	0.128
AAGTCATG	0.41
ACAGTTCC	-0.00019
ATAATACG	0.0457
GCTCACAC	0.148
AGATATAT	0.131
AACACAGG	0.0235
GCCCTCCA	-0.133
GATAATCC	-0.112
CAGATCAG	-0.112
GCCTTGAC	-0.167
ATATTATG	0.324
TGGTTGAA	-0.0692
GTGGGTCA	0.365
GGCGGGCA	0.198
AAAAGAGG	-0.134
ACGAACCC	-0.119
CAGACTAC	0.136
AGTTAGTA	0.137
CTGACTAA	0.359

Sequence	PBM E-score
CAGACGGC	-0.0191
GAAGTCAC	0.269
TCAGAACA	0.00034
GCGGGTGA	0.293
GGGAATGA	0.169
GCACCCCA	0.151
GAATGCAC	0.109
CCTGAGGA	-0.0328
AGTCGCCC	0.346
CGAATCCC	0.00269
AGTCACCC	0.446
AGGGCTCA	0.0814
GTGTATCA	0.275
ATAGTCAT	0.411
GCAGTGGC	0.0117
ACTCATTC	0.367
ATCTGATC	0.085
GGCCAAAC	-0.155
GCACTTTA	-0.249
CATGAGGC	-0.159
AACTCGTA	0.0622
GGTAGTCA	0.427
GCTTAGAA	-0.117
GTCACAAA	-0.0213
AGAATAGG	0.026

Sequence	PBM E-score
CCGCCCGG	0.0777
AACACAGC	0.229
CATTCACA	0.00907
GGTCAACC	0.0175
CGTACTAA	0.153
ATGACTAA	0.42
CTTCTTAC	-0.221
CACTAGAC	0.0875
GGGCTGGA	-0.0152
CGTCGACC	-0.00578
GTCAATCA	0.221
GGAGTCAA	0.354
CGTACTCC	-0.0124
CGTGACGC	-0.144
GACTCAAC	0.42
GTAGGGTA	0.0298
TACGCCAA	-0.241
CGCCACGA	-0.0781
CACAGCCG	0.281
AGCTGCCT	-0.219
AACCAACT	0.0869
CCTATCTA	-0.245
ATGATTTG	0.172
CCACTCCA	0.0742
GGTCATCA	0.136

Sequence	PBM E-score
CATAGAAA	0.102
GGCCACTA	-0.00131
AACAGCAT	0.0405
CTAGCCTA	-0.153
CCCCCACC	-0.341
ATGGGTCA	0.263
CGACTCTC	0.278
AAATAGTG	-0.149
GGTCACCA	-0.102
ACCGTTGC	-0.0641
AGGAGGGC	-0.11
CAAGCAAG	-0.0582
AACATCTA	-0.152
CGATCGCA	0.178
TCTAGAAA	-0.272
AAATCACA	0.0215
ATAGATGC	-0.0668
CCTGACAA	0.0179
GCCATAGC	-0.0742
GAATCAGA	0.319
AATCAATC	0.186
GAAGATCA	-0.185
AGAGTCTG	-0.106
CGTCGAAG	0.0798
ATTGCTTG	-0.00443

Sequence	PBM E-score
GATACTGA	0.159
CCAAAAGA	-0.201
AGTATGAT	0.271
CGCAGTCC	0.0797
CGGAGTCC	0.324
GAGCACTA	0.0167
CTTACTCC	0.0868
AACCTCAA	-0.195
GACTACCC	0.254
AGTCAGGG	0.356
CACAATGC	0.132
CGTCCTAA	0.0547
TGATGGAA	0.0625
GACCCGCC	0.322
ACGTTGCA	-0.0853
GGGAACCA	0.176
GACTTGAA	-0.152
CACGTGAC	0.108
GACACAGC	0.129
GAGGAATC	0.0804
AACTGGGT	-0.041
AATTCTTC	-0.211
CTGAGATA	-0.128
AGTGATAC	0.237
GCTTGCAA	0.0649

Sequence	PBM E-score
GGGCTTCA	-0.00484
CCTCACAA	0.115
AGACTCCA	0.133
CCTCGGCA	-0.129
ATTGAGAA	0.113
TCGAGCCA	-0.0584
GTGAATAA	0.16
AATTGACT	0.149
TCCAGAAA	-0.0568
ACAGCGAT	-0.04
CGTATGAC	0.142
ACGCTTAC	-0.205
TAGTAGAA	-0.199
ACTGGGGA	-0.0871
TAGTCTGA	0.218
AACCTGAG	-0.0364
GTGGGTAA	0.138
CTCATGAC	0.326
GACTCAGC	0.404
CACTCGAG	-0.029
GACTACTA	0.328
TAGAAGGA	-0.332
GGGAGTCA	0.47
CTCATGAA	0.0223
AACTCATC	0.209

Sequence	PBM E-score
ATGGGTGG	0.242
ACTTTTAT	-0.304
CTAGCAAA	0.00326
GTGTGCGA	0.0262
ATCATGAA	0.118
GGTGCTAA	-0.166
AACAGCCG	-0.0956
CAGTCAAA	-0.0678
GGTCACAC	0.0719
CGACTCAC	0.448
ATTCATGG	0.21
CGTCACCC	-0.047
GGCAAGCA	-0.224
GATATATA	0.284
CGATGGGC	0.297
CCTGAGGC	-0.096
CGTAATGA	0.0462
ACATTGAC	0.0886
ATCCTCCC	-0.107
